Source: PubChem
The list is not random: actives were taken first. Their share in the collection is about 8.9%.
IMPase Li cell – IMPase inhibition in cells with lithium potentiation | Potency, µM (titrated, usually from 59.4 µM), for the others: at the top dose activity, negative = IMPase inhibition, usual class: inhibitors | hit rate 0.35% among 210,000 | CHO-M1 cells, IP1 TR-FRET (IP-One), carbachol + lithium | AID 1457;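 further: IP1 builds up when IMPase is blocked and the TR-FRET signal falls; potency means the concentration at half of the fitted maximal effect; plate controls were basal vehicle for no effect and high inhibitor control for full effect; nearly all actives have a fitted effect of over 50% in size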
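CHO-M1, 2000 cells/well, 16–30 h culture; cpd + low Li+, 30 min 37C; lysis with d2-IP1/Eu-anti-IP1 Ab, 10 min RT; TR-FRET 665/620 ratio and 620 channel; AC50 via Hill.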
NPSR antagonist – neuropeptide S receptor (human) antagonism, cAMP; Potency, µM (doses to about 38.3 µM), inactives show at the top dose activity change, negative = inhibition, usual class: inhibitors; CHO-NPSR cells, cAMP TR-FRET, antagonist mode; AID 1461; hit rate 1% among 220,000; further: potency means the concentration at half of the fitted maximal effect; nearly all actives have a fitted effect of over 50% in size
HPGD inh – inhibitors of human 15-hydroxyprostaglandin dehydrogenase (HPGD). P15428. purified HPGD, NADH fluorescence kinetic, PGE2 substrate. Potency, µM, inactives show top-dose activity change, negative = inhibition, most hits filed as inhibitors. hit rate 4.3% among 150,000; active means well fitted inhibition curve with a large enough effect, not every such curve was filed as active; inconclusive means small, poorly fitted or top-dose-only effect, or another doubt; inactive means no such curve, though single readings can be large or run the other way; further: potency means the concentration at half of the fitted maximal effect
Target sequence (P15428 whole entry, looked up): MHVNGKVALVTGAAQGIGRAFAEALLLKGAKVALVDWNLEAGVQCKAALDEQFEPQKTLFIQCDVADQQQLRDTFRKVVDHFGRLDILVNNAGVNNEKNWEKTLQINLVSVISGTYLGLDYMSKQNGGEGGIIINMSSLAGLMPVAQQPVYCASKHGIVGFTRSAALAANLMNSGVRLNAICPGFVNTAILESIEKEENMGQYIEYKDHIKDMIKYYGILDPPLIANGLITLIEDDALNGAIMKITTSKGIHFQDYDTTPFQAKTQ
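20 nM HPGD preincubated 15 min at room temperature with compound in 50 mM Tris-HCl pH 8, 0.01% Tween 20. Started with 1 mM NAD+ and 30 uM prostaglandin E2; NADH fluorescence (360/450 nm) read 5 times over 30-s intervals, last minus first.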
ALDH1A1 inh – blocks purified human ALDH1A1 activity; Purified ALDH1A1, NADH fluorescence, propionaldehyde substrate; P00352; hit rate 7.3% among 220,000; AID 1030; Potency, µM (titrated, usually from 75.3 µM), for the others: top-dose activity, negative = inhibition, usual class: inhibitors; active means well fitted inhibition curve with a large enough effect, not every such curve was filed as active; inconclusive means small, poorly fitted or top-dose-only effect, or another doubt; inactive means no such curve, though single readings can be large or run the other way;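 further: potency means the concentration at half of the fitted maximal effect; plate controls were no enzyme wells and a reference inhibitor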
12-hLO inh – 12-hLO (ALOX12) enzyme inhibition; AID 1452; Potency, µM (doses to about 57.1 µM), for inactives: top-dose activity change, negative = inhibition, actives largely listed as inhibitors; P18054; hit rate 0.12% among 150,000; purified 12-hLO, xylenol orange hydroperoxide absorbance; further: potency means the concentration at half of the fitted maximal effect; nearly all actives have a fitted effect of over 55% in size
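Lipoxygenase turnover measured by absorbance at 573 and 405 nm after Fe-XO development. Human 12hLO 150 nM, arachidonate 40 uM, pH 7.0 Hepes buffer with detergent; 15 min compound preincubation, 30 min reaction.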
IMPase inh – membrane-permeable compound that blocks inositol monophosphatase. P97697. CHO-M1 cells, IP1 accumulation, HTRF TR-FRET ratio. inhibition (IP1 accumulation), % at 46.1 µM. 120,000 tested, under 10 active; active means well fitted curve in the direction sought with a large enough effect in the signal ratio, not every such curve was filed as active; inconclusive means small, poorly fitted or top-dose-only effect, or a change in a side signal; inactive means no such curve, though single readings can be large or run the other way; the % refers to the signal ratio;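 further: cells stimulated with carbachol in lithium chloride buffer; plate controls were DMSO basal wells for no effect and reference inhibitor wells for full effect; higher means more IMPase inhibition seen as more IP1 and lower FRET ratio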
Target sequence (P97697 whole entry, looked up): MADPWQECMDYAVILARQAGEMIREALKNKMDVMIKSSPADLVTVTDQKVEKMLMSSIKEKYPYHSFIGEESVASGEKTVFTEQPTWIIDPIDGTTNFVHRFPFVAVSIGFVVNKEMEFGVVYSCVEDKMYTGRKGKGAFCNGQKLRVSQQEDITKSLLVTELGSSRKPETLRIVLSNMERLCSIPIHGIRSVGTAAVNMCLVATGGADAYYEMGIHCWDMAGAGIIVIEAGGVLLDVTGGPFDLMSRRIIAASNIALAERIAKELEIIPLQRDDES
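Elevated IP1 in lysates lowers TR-FRET signal (665/620 ratio and 620 channel reported). Cells were CHO-M1, given carbachol (50 uM as added) plus 50mM LiCl, pH 7.4, 30 min, 37C; compounds titrated up to 46 uM; AC50 by Hill equation.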
An asterisk follows results filed as active; ? = inconclusive; nt = no result given; [ ] = another dose, or the depositor's remark. Unless noted, the call rests on the fitted dose curve; in most records, active means well fitted curve in the direction sought with a large enough effect; inconclusive means small, poorly fitted or top-dose-only effect, or another doubt; inactive means no such curve, though single readings can be large; an effect the other way counts as inactive or inconclusive. Unless noted, on the % scale 0 is the no-effect control and ±100 the full control effect.

SMILES	IMPase Li cell	NPSR antagonist	HPGD inh	ALDH1A1 inh	12-hLO inh	IMPase inh
OCCNCc1cc(Br)ccc1OCc1ccccc1	12.4%	17.1%	-8.1%	8.8%	8.9%	-8.2
CC(C)(CSc1ncccn1)NS(=O)(=O)c1ccccc1	6.1%	5.6%	nt	?	nt	nt
CCCNC(=O)CCCCn1c(=S)[nH]c2c([nH]c3ccc(OC)cc32)c1=O	-9.8%	3.6%	nt	0.3%	nt	nt
CC1=NN(C(N)=S)C(C)(C)C1	nt	50.1%	nt	5.3%	nt	nt
O=C(O)CCCC(=O)Nc1ccc(OCc2nc3ccccc3s2)cc1	-2.4%	1.2%	nt	1.78µM*	nt	nt
O=C(Nc1ccccc1)c1ccc(S(=O)(=O)N(CCO)CCO)cc1	23.1%[38.3 µM]	0.3%[46.1 µM]	-7.6%	3.2%	-0.8%	-4.3
Cc1ccc(Cn2ncc(C)c2N)o1	5.8%	6.0%	nt	8.5%	nt	nt
COc1ccc2[nH]c3c(=S)nc[nH]c3c2c1	2.82µM*	29.2%	nt	?	nt	nt
CCOC(=O)N1CCN(C(=O)c2ccc3c(=O)n(CCC4=CCCCC4)c(=O)[nH]c3c2)CC1	32.3%[38.3 µM]	-12.7%[46.1 µM]	-6.1%	6.31µM*	-3.6%	14.6
O=C(C1CCC(CNS(=O)(=O)c2cccc3cccnc23)CC1)N1CCc2ccccc21 (centres undefined)	-3.9%[38.3 µM]	?	?	1.26µM*	1.0%	16.3
CN1C(=O)/C(=C/c2ccc(O)c([N+](=O)[O-])c2)NC1=S	14.7%	?	nt	11.2µM*	nt	nt
CCN(CC)c1ccc(C=C2C(=O)OC(C)(C(C)(C)C)OC2=O)cc1 (centres undefined)	-36.2%[38.3 µM]	2.6%[46.1 µM]	-11.8%	1.3%	2.5%	-0.3
CCCc1cc(=O)[nH]c(-n2[nH]c3c(c2=O)CCCC3)n1	37.7%[38.3 µM]	-8.6%[46.1 µM]	22.4µM*	23.8µM*	5.6%	11.2
O=C(CCn1c(=S)[nH]c2ccccc2c1=O)NCC1CCCO1 (centres undefined)	-16.5%[38.3 µM]	-15.1%[46.1 µM]	28.2µM*	?	7.4%	3.7
CN(C)C(=O)c1ccc(-c2nc(NCc3cccs3)c3ccccc3n2)cc1	6.6%	nt	15.8µM*	1.1%	2.9%	nt
CCC(C)NC(=O)c1ccccc1-c1ccccc1C(=O)NC(C)CC (centres undefined)	11.0%	22.0%	nt	-8.8%	nt	nt
O=C(CN1C(=O)CSC1=O)Nc1ccc(C(=O)O)cc1	-4.2%[38.3 µM]	20.3%[46.1 µM]	-16.6%	?	-0.2%	4.8
CCSC1=C(C#N)C2(CCCCC2)C(C#N)=C(N)N1	3.8%[38.3 µM]	-14.9%[46.1 µM]	-2.8%	10µM*	-6.1%	-1.1
COc1cc(C2=NOC(C(=O)NCc3ccccn3)C2)cc(OC)c1OC (centres undefined)	10.2%[38.3 µM]	4.1%[46.1 µM]	-5.1%	4.0%	0.4%	-5.6
O=c1nc2ccccc2c2n1CC(CN1CCN(C(c3ccccc3)c3ccccc3)CC1)N2 (centres undefined)	23.6%	?	nt	4.4%	nt	nt
COc1cc(NC(=O)CN2C(=O)c3ccccc3C2=O)c(C(=O)O)cc1OC	nt	-5.2%[46.1 µM]	nt	6.5%	-0.8%	7.7
Cc1nc(-c2cccc(NS(C)(=O)=O)c2)cs1	25.7%[38.3 µM]	-3.6%[46.1 µM]	-24.2%	4.3%	3.0%	-2.4
COc1cc(/C=C/C(=O)Nc2cc(S(=O)(=O)N3CCOCC3)ccc2N2CCCC2)cc(OC)c1OC	6.0%	-2.0%	nt	11.2µM*	nt	nt
CCOc1ccc2nc(SC3CC(=O)N(c4ccc(OC)cc4)C3=O)sc2c1 (centres undefined)	12.4%[38.3 µM]	-18.0%[46.1 µM]	-27.3%	15.8µM*	4.6%	-2.4
Cc1ccc(C(=O)NC(O)C(Cl)Cl)cc1 (centres undefined)	-8.9%	9.0%	25.1µM*	6.7%	-3.9%	nt
O=C(/C=C/c1ccccc1)c1cc(Br)ccc(=O)c1O	-18.9%[38.3 µM]	?	20µM*	7.08µM*	?	-3.9
O=C(/C=C/c1ccccc1)Oc1cccc(C(=S)N2CCOCC2)c1	2.6%	30.8%	nt	4.47µM*	nt	nt
O=c1oc2ccccc2c(NCc2ccc(Cl)cc2)c1[N+](=O)[O-]	nt	-12.0%	nt	nt	nt	nt
CC(C)OC(=O)c1nn2c(C(F)(F)F)cc(-c3ccco3)nc2c1Cl	-6.1%	6.7%[46.1 µM]	-18.0%	?	4.5%	4.0
CCSc1nnc(C)c(=O)n1COC(=O)c1ccc(S(=O)(=O)N2CCCC2)cc1	1.1%	-20.8%[46.1 µM]	-18.7%	-9.5%	1.3%	0.8
